In the supplement of paper PMC10849652:
Targets with a hit are over-represented here; the source holds about 8,800 in all. About 0.5% of all pairs of compound and target were hits.

What was measured:
Assay in all cases: log2 fold change, soluble protein after heating vs DMSO (PISA); higher = thermal stabilisation; K562 lysate, 10 uM; active = over 0.2 and 3.5 SD of the protein, either way, in both replicates (recomputed)
alvocidib = compound: CN1CC[C@H](c2c(O)cc(O)c3c(=O)cc(-c4ccccc4Cl)oc23)[C@H](O)C1 [alvocidib]
Outline: (§1)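 Thermal stability, expressed as log-two fold change relative to solvent controls, is given from duplicates. Crude K562 extract in PBS pH 7.4 with 1 mM MgCl2, at 1 mg/mL protein, was treated with 10 μM compound for 30 min and heated in aliquots for 3 min across 48°C-58°C. After pooling, adjustment to 0.5% NP-40 at 4°C and centrifugation at 21,000xg for 90 min, supernatant protein was measured by TMTpro 16plex LC-MS/MS with channel sums equalised.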

Tubastatin A = compound: CN1CCc2c(c3ccccc3n2Cc2ccc(C(=O)NO)cc2)C1 [Tubastatin A]
Outline: as §1

[1] = compound: CNC(=O)C1=CC=CC=C1NC2=NC(=NC=C2Cl)NC3=C(C=C(C=C3)N4CCOCC4)OC
Outline: as §1

defactinib = compound: CNC(=O)c1ccc(Nc2ncc(C(F)(F)F)c(NCc3nccnc3N(C)S(C)(=O)=O)n2)cc1 [defactinib]
Outline: as §1

[2] = compound: CNc1nc(-c2ccc3c(N)n[nH]c3c2)cc(N2C[C@@H](C(=O)NC3CCCCC3)CC[C@H]2C)n1
Outline: as §1

encorafenib = compound: COC(=O)N[C@@H](C)CNc1nccc(-c2cn(C(C)C)nc2-c2cc(Cl)cc(NS(C)(=O)=O)c2F)n1 [encorafenib]
Outline: as §1

[3] = compound: COC(=O)[C@H](CCSC)NC(=O)C1=C(C=C(C=C1)NC[C@H](CS)N)C2=CC=CC=C2
Outline: as §1

alisertib = compound: COc1cc(Nc2ncc3c(n2)-c2ccc(Cl)cc2C(c2c(F)cccc2OC)=NC3)ccc1C(=O)O [alisertib]
Outline: as §1

[4] = compound: COc1cc2nc(-c3cc(F)ccc3O)nc(N[C@@H]3CNC[C@H]3C(C)(C)O)c2cc1OC
Outline: as §1

gefitinib = compound: COc1cc2ncnc(Nc3ccc(F)c(Cl)c3)c2cc1OCCCN1CCOCC1 [gefitinib]
Outline: as §1

lapatinib = compound: CS(=O)(=O)CCNCc1ccc(-c2ccc3ncnc(Nc4ccc(OCc5cccc(F)c5)c(Cl)c4)c3c2)o1 [lapatinib]
Outline: as §1

pictilisib = compound: CS(=O)(=O)N1CCN(Cc2cc3nc(-c4cccc5[nH]ncc45)nc(N4CCOCC4)c3s2)CC1 [pictilisib]
Outline: as §1

crizotinib = compound: C[C@@H](Oc1cc(-c2cnn(C3CCNCC3)c2)cnc1N)c1c(Cl)ccc(F)c1Cl [crizotinib]
Outline: as §1

[5] = compound: C[C@H](C1=CC=C(C=C1)C(=O)NC2=C3C=CNC3=NC=C2)N
Outline: as §1

duvelisib = compound: C[C@H](Nc1ncnc2nc[nH]c12)c1cc2cccc(Cl)c2c(=O)n1-c1ccccc1 [duvelisib]
Outline: as §1

gandotinib = compound: Cc1cc(Nc2cc(CN3CCOCC3)c3nc(C)c(Cc4ccc(Cl)cc4F)n3n2)n[nH]1 [gandotinib]
Outline: as §1

tozasertib = compound: Cc1cc(Nc2cc(N3CCN(C)CC3)nc(Sc3ccc(NC(=O)C4CC4)cc3)n2)n[nH]1 [tozasertib]
Outline: as §1

doramapimod = compound: Cc1ccc(-n2nc(C(C)(C)C)cc2NC(=O)Nc2ccc(OCCN3CCOCC3)c3ccccc23)cc1 [doramapimod]
Outline: as §1

bafetinib = compound: Cc1ccc(NC(=O)c2ccc(CN3CC[C@H](N(C)C)C3)c(C(F)(F)F)c2)cc1Nc1nccc(-c2cncnc2)n1 [bafetinib]
Outline: as §1

[6] = compound: Cc1cccc(CC(=O)N2CCc3c2ccc(-c2cn(C)c4ncnc(N)c24)c3F)n1
Outline: as §1

Measured: log2 fold change

NEK9 (UniProt Q8TD19)
inactive: alvocidib -0.062 | Tubastatin A -0.062 | [1] 0.193 | defactinib 0.08 | [2] -0.009 | encorafenib -0.018 | [3] -0.008 | alisertib -0.048 | [4] -0.01 | gefitinib -0.039 | lapatinib -0.013 | pictilisib 0.039 | crizotinib 0.057 | [5] -0.092 | duvelisib 0.006 | gandotinib 0.108 | tozasertib 0.025 | doramapimod -0.033 | bafetinib 0.014 | [6] 0.019

NCKAP1L (UniProt P55160)
UniProt P55160, sequence (P55160 whole entry, looked up): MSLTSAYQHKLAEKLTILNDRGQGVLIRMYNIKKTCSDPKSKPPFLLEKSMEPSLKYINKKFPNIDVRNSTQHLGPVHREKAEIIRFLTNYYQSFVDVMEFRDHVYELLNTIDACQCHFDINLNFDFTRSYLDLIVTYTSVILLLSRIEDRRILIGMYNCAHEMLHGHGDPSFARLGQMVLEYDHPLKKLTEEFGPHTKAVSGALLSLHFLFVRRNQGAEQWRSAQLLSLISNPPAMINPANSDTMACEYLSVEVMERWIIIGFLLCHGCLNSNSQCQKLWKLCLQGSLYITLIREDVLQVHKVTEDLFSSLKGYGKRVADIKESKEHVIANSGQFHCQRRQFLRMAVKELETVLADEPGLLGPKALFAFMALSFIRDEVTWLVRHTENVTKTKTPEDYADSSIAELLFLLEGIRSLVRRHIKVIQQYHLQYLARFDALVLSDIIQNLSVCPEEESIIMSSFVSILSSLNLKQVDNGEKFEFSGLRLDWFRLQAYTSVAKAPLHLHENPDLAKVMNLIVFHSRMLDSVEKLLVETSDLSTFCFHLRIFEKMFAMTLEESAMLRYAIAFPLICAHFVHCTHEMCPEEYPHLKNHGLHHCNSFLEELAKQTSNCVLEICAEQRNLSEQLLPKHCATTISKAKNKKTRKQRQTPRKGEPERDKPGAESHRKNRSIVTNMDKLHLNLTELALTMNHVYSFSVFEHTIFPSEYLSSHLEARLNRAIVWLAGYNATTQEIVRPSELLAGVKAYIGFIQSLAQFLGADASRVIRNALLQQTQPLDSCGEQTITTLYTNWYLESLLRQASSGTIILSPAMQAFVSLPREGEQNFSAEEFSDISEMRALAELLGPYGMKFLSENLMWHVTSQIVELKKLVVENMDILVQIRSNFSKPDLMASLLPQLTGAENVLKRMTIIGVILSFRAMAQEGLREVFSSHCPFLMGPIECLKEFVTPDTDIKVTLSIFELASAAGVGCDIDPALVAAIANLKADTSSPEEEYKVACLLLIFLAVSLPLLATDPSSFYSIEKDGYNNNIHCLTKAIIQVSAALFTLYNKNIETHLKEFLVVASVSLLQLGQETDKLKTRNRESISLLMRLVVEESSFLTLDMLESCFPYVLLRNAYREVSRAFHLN
inactive: alvocidib -0.033 | Tubastatin A -0.043 | [1] 0.198 | defactinib 0.009 | [2] 0.063 | encorafenib 0.058 | [3] -0.223 | alisertib 0.022 | [4] -0.025 | gefitinib -0.059 | lapatinib 0 | pictilisib 0 | crizotinib -0.061 | [5] -0.002 | duvelisib 0.02 | gandotinib 0.025 | tozasertib 0.018 | doramapimod -0.011 | bafetinib -0.324 | [6] 0.017

NUSAP1 (UniProt Q9BXS6)
UniProt Q9BXS6, sequence (Q9BXS6 whole entry, looked up): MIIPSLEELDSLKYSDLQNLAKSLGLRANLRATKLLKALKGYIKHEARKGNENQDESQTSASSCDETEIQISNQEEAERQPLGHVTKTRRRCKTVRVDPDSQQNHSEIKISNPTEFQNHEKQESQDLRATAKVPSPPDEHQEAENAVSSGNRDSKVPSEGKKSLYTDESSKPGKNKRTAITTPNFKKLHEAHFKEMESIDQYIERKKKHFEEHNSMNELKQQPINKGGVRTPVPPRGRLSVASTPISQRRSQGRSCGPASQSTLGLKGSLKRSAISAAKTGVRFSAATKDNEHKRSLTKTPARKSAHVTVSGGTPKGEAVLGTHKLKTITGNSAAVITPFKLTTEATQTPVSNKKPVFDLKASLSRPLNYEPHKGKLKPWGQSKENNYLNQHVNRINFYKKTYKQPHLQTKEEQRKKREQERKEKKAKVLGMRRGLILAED
active: [5] -0.334 | [6] 0.217
inactive: alvocidib -0.17 | Tubastatin A 0.029 | [1] -0.02 | defactinib 0.027 | [2] 0.07 | encorafenib 0.012 | [3] -0.028 | alisertib 0.01 | [4] -0.002 | gefitinib -0.012 | lapatinib -0.004 | pictilisib -0.018 | crizotinib 0.045 | duvelisib -0.022 | gandotinib 0.141 | tozasertib -0.001 | doramapimod -0.011 | bafetinib 0.008

NF1 (UniProt P21359)
inactive: alvocidib 0.03 | Tubastatin A -0.098 | [1] 0.029 | defactinib 0.012 | [2] 0.009 | encorafenib 0.026 | [3] -0.267 | alisertib 0.03 | [4] 0.006 | gefitinib 0.058 | lapatinib -0.034 | pictilisib -0.022 | crizotinib -0.075 | [5] -0.031 | duvelisib -0.001 | gandotinib -0.108 | tozasertib -0.014 | doramapimod -0.009 | bafetinib -0.041 | [6] 0.049

MTA1 (UniProt Q13330)
inactive: alvocidib 0.007 | Tubastatin A -0.045 | [1] 0.013 | defactinib 0.008 | [2] -0.01 | encorafenib -0.005 | [3] 0.098 | alisertib -0.026 | [4] 0.023 | gefitinib -0.023 | lapatinib -0.002 | pictilisib 0 | crizotinib -0.008 | [5] 0.001 | duvelisib -0.059 | gandotinib -0.067 | tozasertib -0.002 | doramapimod -0.009 | bafetinib 0.023 | [6] 0.017

MRPL51 (UniProt Q4U2R6)
inactive: alvocidib -0.039 | Tubastatin A -0.018 | [1] 0.016 | defactinib 0.198 | [2] -0.002 | encorafenib 0.088 | [3] -0.208 | alisertib -0.005 | [4] -0.005 | gefitinib -0.044 | lapatinib -0.051 | pictilisib -0.016 | crizotinib 0.056 | [5] -0.201 | duvelisib -0.004 | gandotinib 0.058 | tozasertib 0.083 | doramapimod -0.247 | bafetinib 0.02 | [6] 0.091

OSBP (UniProt P22059)
UniProt P22059, sequence (P22059 whole entry, looked up): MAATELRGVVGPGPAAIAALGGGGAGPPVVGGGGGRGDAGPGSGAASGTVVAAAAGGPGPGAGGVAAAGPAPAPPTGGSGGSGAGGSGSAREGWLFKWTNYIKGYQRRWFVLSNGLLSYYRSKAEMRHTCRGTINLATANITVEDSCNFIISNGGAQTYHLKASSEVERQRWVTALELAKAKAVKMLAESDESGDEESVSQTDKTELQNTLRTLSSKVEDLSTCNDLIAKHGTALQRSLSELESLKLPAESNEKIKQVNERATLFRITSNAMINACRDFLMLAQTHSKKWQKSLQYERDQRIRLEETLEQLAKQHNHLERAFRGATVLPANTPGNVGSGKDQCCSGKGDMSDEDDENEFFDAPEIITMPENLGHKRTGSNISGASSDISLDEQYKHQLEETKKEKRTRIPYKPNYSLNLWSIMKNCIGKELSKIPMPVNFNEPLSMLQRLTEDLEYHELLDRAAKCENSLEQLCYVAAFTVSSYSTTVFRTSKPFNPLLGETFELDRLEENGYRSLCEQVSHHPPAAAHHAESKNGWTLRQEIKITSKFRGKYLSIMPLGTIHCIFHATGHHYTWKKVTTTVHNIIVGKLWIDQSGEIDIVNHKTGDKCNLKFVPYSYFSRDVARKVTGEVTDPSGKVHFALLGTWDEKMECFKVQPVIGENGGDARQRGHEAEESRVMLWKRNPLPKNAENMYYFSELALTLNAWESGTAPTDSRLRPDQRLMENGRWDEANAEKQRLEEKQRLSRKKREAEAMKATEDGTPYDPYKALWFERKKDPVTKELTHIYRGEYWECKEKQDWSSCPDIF
inactive: alvocidib 0 | Tubastatin A 0.06 | [1] -0.193 | defactinib -0.009 | [2] -0.155 | encorafenib 0.017 | [3] 0.001 | alisertib 0.026 | [4] 0.042 | gefitinib -0.045 | lapatinib -0.101 | pictilisib -0.046 | crizotinib 0.007 | [5] 0 | duvelisib 0.037 | gandotinib -0.072 | tozasertib -0.015 | doramapimod -0.028 | bafetinib -0.093 | [6] 0.03

NDUFS1 isoform 2 (UniProt P28331)
inactive: alvocidib 0.008 | Tubastatin A -0.018 | [1] -0.024 | defactinib 0.028 | [2] 0.014 | encorafenib -0.011 | [3] 0.05 | alisertib 0.03 | [4] -0.025 | gefitinib -0.001 | lapatinib 0.023 | pictilisib -0.014 | crizotinib 0.034 | [5] 0.009 | duvelisib -0.01 | gandotinib -0.006 | tozasertib 0.03 | doramapimod 0.024 | bafetinib -0.013 | [6] -0.006

PANK1 (UniProt Q8TE04)
UniProt Q8TE04, sequence (Q8TE04 whole entry, looked up): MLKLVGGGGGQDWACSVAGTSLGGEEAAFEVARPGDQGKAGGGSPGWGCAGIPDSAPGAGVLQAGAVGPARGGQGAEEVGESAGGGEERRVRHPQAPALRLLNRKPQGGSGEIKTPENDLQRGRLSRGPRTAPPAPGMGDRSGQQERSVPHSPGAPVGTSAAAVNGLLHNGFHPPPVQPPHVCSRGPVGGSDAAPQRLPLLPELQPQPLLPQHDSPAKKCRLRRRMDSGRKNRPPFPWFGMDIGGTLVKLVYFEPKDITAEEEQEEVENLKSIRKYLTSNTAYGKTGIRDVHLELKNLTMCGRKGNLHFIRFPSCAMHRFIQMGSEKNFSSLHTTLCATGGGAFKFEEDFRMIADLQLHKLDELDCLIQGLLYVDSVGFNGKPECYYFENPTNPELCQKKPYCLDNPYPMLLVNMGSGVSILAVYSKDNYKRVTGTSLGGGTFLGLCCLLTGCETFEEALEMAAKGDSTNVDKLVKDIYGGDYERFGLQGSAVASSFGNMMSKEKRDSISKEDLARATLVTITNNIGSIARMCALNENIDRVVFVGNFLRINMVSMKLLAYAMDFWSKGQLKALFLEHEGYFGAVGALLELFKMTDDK
inactive: alvocidib 0.002 | Tubastatin A 0.025 | [1] 0.051 | defactinib -0.082 | [2] -0.076 | encorafenib 0.312 | [3] 0.173 | alisertib 0.001 | [4] -0.096 | gefitinib 0.072 | lapatinib -0.008 | pictilisib 0.151 | crizotinib -0.018 | [5] 0.106 | duvelisib 0.099 | tozasertib 0.069 | doramapimod 0.041 | bafetinib -0.062 | [6] -0.253
active: gandotinib -0.31

NUP98 (UniProt P52948)
inactive: alvocidib -0.019 | Tubastatin A -0.117 | [1] 0.029 | defactinib 0.031 | [2] 0.047 | encorafenib 0.064 | [3] -0.04 | alisertib 0.01 | [4] 0.017 | gefitinib 0.011 | lapatinib 0.007 | pictilisib -0.041 | crizotinib 0.017 | [5] -0.014 | duvelisib -0.04 | gandotinib 0.01 | tozasertib -0.033 | doramapimod -0.024 | bafetinib -0.024 | [6] 0.043

NSL1 (UniProt Q96IY1)
inactive: alvocidib -0.026 | Tubastatin A -0.084 | [1] 0.016 | defactinib 0.034 | [2] -0.004 | encorafenib -0.055 | [3] 0.094 | alisertib 0.019 | [4] -0.014 | gefitinib -0.004 | lapatinib -0.003 | pictilisib -0.032 | crizotinib 0.051 | [5] 0.001 | duvelisib -0.033 | gandotinib 0.094 | tozasertib -0.01 | doramapimod -0.047 | bafetinib 0.034 | [6] 0.006

NNMT (UniProt P40261)
UniProt P40261, sequence (P40261 whole entry, looked up): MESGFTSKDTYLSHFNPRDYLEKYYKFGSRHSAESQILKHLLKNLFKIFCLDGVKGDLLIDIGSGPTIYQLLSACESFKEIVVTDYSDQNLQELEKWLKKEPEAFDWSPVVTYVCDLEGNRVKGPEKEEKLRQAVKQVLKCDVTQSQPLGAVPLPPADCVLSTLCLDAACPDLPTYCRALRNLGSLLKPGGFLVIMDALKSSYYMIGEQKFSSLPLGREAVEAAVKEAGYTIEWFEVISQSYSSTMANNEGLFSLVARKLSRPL
inactive: alvocidib -0.001 | Tubastatin A -0.03 | [1] 0 | defactinib -0.049 | [2] -0.086 | encorafenib 0.043 | alisertib 0 | [4] 0.009 | gefitinib 0.004 | lapatinib -0.017 | pictilisib 0.037 | crizotinib -0.065 | [5] -0.072 | duvelisib 0.066 | gandotinib 0.015 | tozasertib 0 | doramapimod 0.013 | bafetinib -0.066 | [6] -0.001
active: [3] -0.317

NUP188 (UniProt Q5SRE5)
UniProt Q5SRE5, sequence (Q5SRE5 whole entry, looked up): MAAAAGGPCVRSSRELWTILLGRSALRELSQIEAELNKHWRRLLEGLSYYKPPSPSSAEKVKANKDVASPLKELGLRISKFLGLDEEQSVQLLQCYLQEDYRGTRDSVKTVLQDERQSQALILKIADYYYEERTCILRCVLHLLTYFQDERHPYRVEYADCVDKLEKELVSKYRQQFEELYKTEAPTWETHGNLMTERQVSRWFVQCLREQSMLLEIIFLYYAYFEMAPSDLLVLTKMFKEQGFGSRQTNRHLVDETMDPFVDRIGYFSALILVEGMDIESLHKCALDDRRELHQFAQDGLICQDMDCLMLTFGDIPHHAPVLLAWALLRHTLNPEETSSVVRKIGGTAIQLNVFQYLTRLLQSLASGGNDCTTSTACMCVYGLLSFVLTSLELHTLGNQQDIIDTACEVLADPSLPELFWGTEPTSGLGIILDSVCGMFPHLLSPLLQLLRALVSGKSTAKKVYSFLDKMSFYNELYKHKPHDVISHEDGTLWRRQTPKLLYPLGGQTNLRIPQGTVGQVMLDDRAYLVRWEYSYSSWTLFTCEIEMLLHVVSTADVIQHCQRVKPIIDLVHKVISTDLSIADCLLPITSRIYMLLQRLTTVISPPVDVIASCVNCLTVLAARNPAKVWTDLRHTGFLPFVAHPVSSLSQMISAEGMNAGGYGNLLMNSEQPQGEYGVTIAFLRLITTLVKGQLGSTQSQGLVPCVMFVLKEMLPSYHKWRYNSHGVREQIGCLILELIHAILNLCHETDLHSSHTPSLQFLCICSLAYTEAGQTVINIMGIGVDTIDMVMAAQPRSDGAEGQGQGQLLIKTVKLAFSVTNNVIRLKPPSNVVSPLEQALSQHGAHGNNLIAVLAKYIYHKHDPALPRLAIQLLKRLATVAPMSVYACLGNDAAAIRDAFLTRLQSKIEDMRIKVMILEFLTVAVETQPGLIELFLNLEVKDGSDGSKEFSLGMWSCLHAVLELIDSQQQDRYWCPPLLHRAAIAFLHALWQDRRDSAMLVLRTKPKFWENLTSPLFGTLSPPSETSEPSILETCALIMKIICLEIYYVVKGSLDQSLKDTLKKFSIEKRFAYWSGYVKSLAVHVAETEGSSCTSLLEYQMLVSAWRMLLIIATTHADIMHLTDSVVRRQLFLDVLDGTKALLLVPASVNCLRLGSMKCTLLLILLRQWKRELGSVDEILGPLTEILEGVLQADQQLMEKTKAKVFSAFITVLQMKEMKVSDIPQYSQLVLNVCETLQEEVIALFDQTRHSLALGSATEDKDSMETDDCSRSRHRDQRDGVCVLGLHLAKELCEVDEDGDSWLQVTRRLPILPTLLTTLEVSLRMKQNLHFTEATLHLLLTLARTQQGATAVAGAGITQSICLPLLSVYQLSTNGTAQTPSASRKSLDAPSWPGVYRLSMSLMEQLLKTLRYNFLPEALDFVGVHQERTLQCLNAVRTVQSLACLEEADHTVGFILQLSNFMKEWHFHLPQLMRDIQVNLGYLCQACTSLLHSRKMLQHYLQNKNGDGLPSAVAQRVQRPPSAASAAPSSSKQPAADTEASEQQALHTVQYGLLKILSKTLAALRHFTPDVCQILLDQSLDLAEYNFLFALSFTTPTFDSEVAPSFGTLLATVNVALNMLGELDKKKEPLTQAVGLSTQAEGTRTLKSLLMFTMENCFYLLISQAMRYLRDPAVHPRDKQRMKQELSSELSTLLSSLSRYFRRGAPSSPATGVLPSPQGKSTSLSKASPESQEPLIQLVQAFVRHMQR
inactive: alvocidib 0.004 | Tubastatin A -0.049 | [1] -0.018 | defactinib 0.038 | [2] -0.016 | encorafenib -0.045 | [3] 0.043 | alisertib -0.007 | [4] 0.025 | gefitinib 0.011 | lapatinib -0.063 | pictilisib -0.04 | crizotinib -0.05 | [5] -0.024 | duvelisib 0.004 | gandotinib -0.127 | tozasertib -0.012 | doramapimod -0.034 | bafetinib -0.031 | [6] 0.039

MVB12A (UniProt Q96EY5)
inactive: alvocidib -0.019 | Tubastatin A -0.221 | [1] -0.009 | defactinib 0.056 | [2] 0.037 | encorafenib -0.015 | [3] -0.012 | alisertib -0.011 | [4] -0.035 | gefitinib -0.055 | lapatinib 0.012 | pictilisib -0.027 | crizotinib -0.025 | [5] 0 | duvelisib -0.04 | gandotinib -0.031 | tozasertib -0.046 | doramapimod 0.012 | bafetinib -0.015 | [6] -0.031

NEDD8 (UniProt Q15843)
UniProt Q15843, sequence (Q15843 whole entry, looked up): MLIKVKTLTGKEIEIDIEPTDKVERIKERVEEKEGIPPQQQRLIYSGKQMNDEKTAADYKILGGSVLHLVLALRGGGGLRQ
inactive: alvocidib 0.169 | Tubastatin A 0.132 | [1] 0.083 | defactinib 0.019 | [2] 0.037 | encorafenib 0.015 | [3] -0.062 | alisertib 0.021 | [4] -0.03 | gefitinib -0.148 | lapatinib 0.04 | pictilisib 0.028 | crizotinib 0.041 | [5] 0.19 | duvelisib 0.019 | gandotinib -0.062 | tozasertib 0.06 | doramapimod -0.049 | bafetinib -0.117 | [6] -0.107

OGT (UniProt O15294)
inactive: alvocidib 0.045 | Tubastatin A -0.129 | [1] 0.054 | defactinib 0.018 | [2] 0.019 | encorafenib 0.043 | [3] 0.121 | alisertib 0.01 | [4] 0.007 | gefitinib -0.015 | lapatinib -0.006 | pictilisib -0.038 | crizotinib -0.038 | [5] -0.016 | duvelisib -0.016 | gandotinib -0.086 | tozasertib 0.016 | doramapimod 0.009 | bafetinib -0.011 | [6] -0.029
